Source: PubChem
IDE exosite FP = exo-site inhibitors of human insulin-degrading enzyme | purified IDE, FL-6b probe fluorescence polarization; hits give low values | z-score at 20 µM | hit rate 6.3% among 17,000;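 active = z-score of -3 or lower, meaning strong loss of probe binding signal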;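 also: His-tagged human IDE residues 42-1019 made in E. coli with 30 nM FL-6b probe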
Target sequence (P14735 42-1019 limits assumed): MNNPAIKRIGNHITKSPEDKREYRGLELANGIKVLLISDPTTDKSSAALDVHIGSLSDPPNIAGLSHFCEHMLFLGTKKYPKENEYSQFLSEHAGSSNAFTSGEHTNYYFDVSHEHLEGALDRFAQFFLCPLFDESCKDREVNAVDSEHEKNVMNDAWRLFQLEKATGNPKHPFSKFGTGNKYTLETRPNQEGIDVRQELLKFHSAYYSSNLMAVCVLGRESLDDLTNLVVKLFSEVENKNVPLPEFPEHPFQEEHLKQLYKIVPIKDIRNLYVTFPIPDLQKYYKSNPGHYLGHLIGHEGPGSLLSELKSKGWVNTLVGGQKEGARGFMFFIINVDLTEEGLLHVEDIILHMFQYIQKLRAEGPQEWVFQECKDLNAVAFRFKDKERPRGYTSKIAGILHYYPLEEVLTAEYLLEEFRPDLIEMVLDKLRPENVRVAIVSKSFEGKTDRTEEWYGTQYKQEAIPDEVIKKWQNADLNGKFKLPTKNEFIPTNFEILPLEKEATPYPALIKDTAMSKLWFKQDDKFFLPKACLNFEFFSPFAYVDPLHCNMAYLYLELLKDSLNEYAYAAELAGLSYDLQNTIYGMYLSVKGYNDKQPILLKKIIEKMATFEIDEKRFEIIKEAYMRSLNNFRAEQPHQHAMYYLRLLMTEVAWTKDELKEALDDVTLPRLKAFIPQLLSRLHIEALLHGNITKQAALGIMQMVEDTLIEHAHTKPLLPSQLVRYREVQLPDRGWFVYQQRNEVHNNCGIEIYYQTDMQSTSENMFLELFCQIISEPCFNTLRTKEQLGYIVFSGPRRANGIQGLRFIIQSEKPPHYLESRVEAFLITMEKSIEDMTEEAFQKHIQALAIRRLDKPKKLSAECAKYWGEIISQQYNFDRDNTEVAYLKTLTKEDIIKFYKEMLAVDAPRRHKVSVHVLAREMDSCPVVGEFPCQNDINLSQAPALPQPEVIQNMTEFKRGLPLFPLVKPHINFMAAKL
Active calls of the source: *. The entries come from a sample that favours hits as a whole.

SMILES | IDE exosite FP
Cn1cnc(S(=O)(=O)N[C@@H]2CC[C@@H](CC(=O)NCC3CCCCC3)O[C@H]2CO)c1 | 0.535
COc1ccccc1-c1ccc([C@H]2[C@H]3CN(C(=O)c4cccnc4)CCCCN3[C@H]2CO)cc1 | 0.567
O=C(Nc1cccc(F)c1)N1CC(=O)N2[C@H](CO)[C@@H](c3ccc(-c4cccc(F)c4)cc3)[C@H]2C1 | 2.15
CCS(=O)(=O)N1CC(=O)N2[C@H](CO)[C@H](c3ccc(-c4ccc(F)cc4)cc3)[C@@H]2C1 | 2.46
COc1ccccc1-c1ccc([C@H]2[C@@H](CO)N(C(C)=O)[C@H]2CN(C)C(C)=O)cc1 | 0.143
CCN(C[C@@H]1[C@@H](c2ccccc2)[C@H](CO)N1Cc1cccnc1)C(C)=O | 0.838
Cc1ccccc1S(=O)(=O)N1[C@H](C#N)[C@@H](c2ccc(C#CC3CC3)cc2)[C@@H]1CO | 0.797
O=C(C[C@H]1CC[C@@H]2[C@H](COC[C@H](O)CN2C(=O)c2ccncc2)O1)NCc1cc(F)cc(F)c1 | 0.453
OC[C@@H]1[C@H](c2ccc(-c3ccccc3)cc2)[C@H]2CN(Cc3cncnc3)CCCCN12 | 0.118
O=C(Nc1ccccc1F)N1CCCCN2[C@H](CO)[C@@H](c3ccc(C#Cc4ccccc4)cc3)[C@@H]2C1 | -0.687
CCC(=O)N1CCCCN2[C@@H](CO)[C@@H](c3ccc(-c4cccnc4)cc3)[C@@H]2C1 | 0.0161
C[C@H]1CCCCO[C@H](CN(C)C(=O)NC2CCCCC2)[C@@H](C)CN([C@@H](C)CO)C(=O)c2cc(N(C)C)ccc2O1 | -0.187
CN1C(=O)c2cc(NS(C)(=O)=O)ccc2OC[C@@H]2O[C@@H](CC(=O)N3CCOCC3)CC[C@@H]21 | -5.06*
COc1ccc(-c2ccc([C@H]3[C@@H](CO)N4CCCCN(CC5CCOCC5)C[C@H]34)cc2)cc1 | -0.348
CN1CCCCN2[C@H](C1)[C@H](c1ccc(C#CC3(O)CCCC3)cc1)[C@@H]2CO | 2.78
CCS(=O)(=O)N1CC(=O)N2[C@H](CO)[C@@H](c3ccc(-c4ccc(F)cc4)cc3)[C@H]2C1 | 3.79
O=C(C1CCCCC1)N1C[C@@H]2N[C@H](C1)C2c1ccc(-c2ccccc2F)cc1 (stereo not given in full) | 0.623
CC(C)NC(=O)N1[C@@H]2CNC[C@H]1C2c1ccc(/C=C/c2ccccc2)cc1 (stereo not given in full) | -1.65
CCc1cnc(N2[C@H](C#N)[C@@H](c3ccccc3C3=CCCC3)[C@@H]2CO)s1 | 3.07
CC(C)CC#Cc1ccc([C@@H]2[C@H](CO)N3C(=O)CN(S(C)(=O)=O)C[C@@H]23)cc1 | 4.5
O=S(=O)(c1ccccc1F)N1CCCCN2[C@H](CO)[C@@H](c3ccc(-c4cccnc4)cc3)[C@@H]2C1 | -7.75*
COc1ccc(-c2ccc([C@@H]3[C@H]4CN(C(=O)NC(C)C)CCCCN4[C@H]3CO)cc2)cc1 | -6.56*
Cc1cccc(-c2ccc([C@@H]3[C@H](CO)N4C(=O)CN(C(=O)c5cnccn5)C[C@@H]34)cc2)c1 | -10.8*
COC(=O)C[C@H]1CC[C@H]2[C@@H](COc3ccc(NC(=O)Nc4cccc(C#N)c4)cc3C(=O)N2C)O1 | -0.325
COCC#Cc1ccc([C@@H]2[C@@H](CO)N3CCCCN(S(=O)(=O)c4ccc(OC)cc4)C[C@H]23)cc1 | 1.19
SMILES | IDE exosite FP
COc1ccc([C@@H]2C/C=C\C[C@H](c3ccc4c(c3)OCO4)NC(=O)CCC(=O)N2)c(OC)c1 | 0.957
O=C(C1CCOCC1)N1CC(=O)N2[C@H](C1)[C@@H](c1ccc(C#CC3CC3)cc1)[C@@H]2CO | -1.05
O=C(C1CCC1)N1CC(=O)N2[C@H](CO)[C@H](c3ccc(-c4cccnc4)cc3)[C@H]2C1 | -2.06
O=C(NC1CCCC1)N1CCCCN2[C@H](CO)[C@@H](c3ccc(-c4cccnc4)cc3)[C@H]2C1 | -0.767
CS(=O)(=O)N1CCCCN2[C@H](CO)[C@@H](c3ccc(Br)cc3)[C@H]2C1 | 2.42
O=C(c1cccc(F)c1)N1CC2(C1)[C@H](c1ccccc1)[C@@H](CO)N2C(=O)C1CCCCC1 | -1.74
O=C(NCc1ccccc1)[C@H]1[C@H](CO)[C@H]2Cn3c(cccc3=O)[C@@H]1N2C(=O)Cc1ccccn1 | -0.64
Cc1ccc(-c2ccc([C@@H]3[C@@H](CO)N4C(=O)CN(C(=O)CN5CCOCC5)C[C@H]34)cc2)cc1 | -2.26
O=C(Nc1ccccc1)N1CCCCN2[C@H](CO)[C@H](c3ccc(C#Cc4ccccc4)cc3)[C@@H]2C1 | -3.43*
COc1ccc2c3c(n(C)c2c1)[C@@H](CO)N(C(C)=O)CC31CCN(C(=O)Nc2ccccc2F)CC1 | 0.0279
CCC(=O)N1CCCCN2[C@@H](CO)[C@H](c3ccc(-c4cccc(C#N)c4)cc3)[C@@H]2C1 | 0.21
CO[C@H]1CN(C)C(=O)c2ccc(NS(=O)(=O)c3c(C)noc3C)cc2OC[C@@H](C)NC[C@@H]1C | -0.217
O=C(Nc1cccc(F)c1)N1CC(=O)N2[C@H](CO)[C@H](c3ccc(-c4ccccc4F)cc3)[C@H]2C1 | -2.56
Cc1cccc(-c2ccc([C@@H]3[C@H](CO)N4CCCCN(CCC(F)(F)F)C[C@@H]34)cc2)c1 | -2.68
COc1ccc(-c2ccc3n(c2=O)C[C@@H]2[C@@H](CO)[C@H](C(=O)N4CCOCC4)N[C@H]32)cc1 | -0.724
CCCC(=O)N1CC2(C1)CN(Cc1ccccc1F)[C@H](CO)c1c2c2ccc(OC)cc2n1C | 0.0279
O=C(c1ccccn1)N1CC(=O)N2[C@H](C1)[C@@H](c1ccc(-c3cccc(F)c3)cc1)[C@@H]2CO | -7.75*
O=C(Nc1cc(F)ccc1F)N1CC(=O)N2[C@H](C1)[C@H](c1ccc(-c3cccnc3)cc1)[C@@H]2CO | -1.77
COc1ccc(S(=O)(=O)N2CCCCN3[C@H](C2)[C@H](c2ccc(C#CC4CC4)cc2)[C@@H]3CO)cc1 | 1.63
COc1ccc(-c2ccc([C@@H]3[C@H](C#N)N[C@H]3CO)cc2)cc1 | 4.15
CCS(=O)(=O)Nc1ccc2c(c1)C(=O)N(C)[C@H]1CC[C@@H](CC(=O)NCc3ccccc3F)O[C@@H]1CO2 | 0.357
CCC(=O)N1CC(=O)N2[C@H](C1)[C@@H](c1ccc(C#Cc3cccc(OC)c3)cc1)[C@@H]2CO | -6.54*
COc1ccc(-c2ccc([C@H]3[C@@H](CO)N4CCCCN(C(=O)NC(C)C)C[C@@H]34)cc2)cc1 | -6.29*
COCC(=O)N1[C@H](C#N)[C@@H](c2ccc(C#Cc3ccccc3F)cc2)[C@H]1CO | -3.92*
CC(C)C#Cc1ccc([C@@H]2[C@@H](CO)N3C(=O)CN(C(=O)Cc4cccnc4)C[C@@H]23)cc1 | 1.13
SMILES | IDE exosite FP
COc1ccccc1NC(=O)N1CCCCN2[C@H](CO)[C@@H](c3ccc(-c4cccc(C)c4)cc3)[C@@H]2C1 | -2.84
C/C=C/c1ccc([C@H]2[C@@H](CO)N(CCC)[C@@H]2CNC(=O)NC2CCCC2)cc1 | 1.8
CO[C@H]1CN(C)C(=O)c2cc(NS(C)(=O)=O)ccc2OC[C@H](C)N(Cc2cncnc2)C[C@@H]1C | -0.649
COCC(=O)N1CC(=O)N2[C@@H](CO)[C@@H](c3ccc(-c4ccccc4F)cc3)[C@@H]2C1 | -1.07
OC[C@@H]1[C@H](c2ccc(C#Cc3ccccc3F)cc2)[C@@H]2CN(Cc3cncnc3)CCCCN12 | -3.51*
COc1cc(CN2[C@@H]3CNC[C@H]2C3c2ccc(-c3cccc(C)c3)cc2)cc(OC)c1 (stereo not given in full) | -7.18*
CN1CCN(C(=O)C[C@@H]2CC[C@@H]3[C@H](COC[C@@H](O)CN3C(=O)c3ccccc3F)O2)CC1 | -0.218
